Data on 40 compounds can be found in PubChem BioAssay (EPA / NIEHS).

Active and inactive are the calls of the source. How the source made its calls: active means hit-call score of the fitted dose curve at least 0.9, where 1 is the maximum; inactive means score below 0.9.

The assay can be described thus: ATG_M_06_CIS: Attagene CIS-FACTORIAL HepG2 Assay for M06 Transcription Factor (Internal Marker) (AID 2282950). Particulars: HepG2 Attagene CIS-FACTORIAL M06 internal marker reporter; actives raise or lower the signal. The method, then: ATG_CIS is a cell-based, multiplexed-readout assay that uses HepG2, a human liver cell line, with measurements taken at 24 hours after chemical dosing in a 24-well plate.ATG_M_06_CIS is one of 52 assay component(s) measured or calculated from the ATG_CIS assay. It is designed to make measurements of mRNA induction, a form of inducible reporter, as detected with fluorescence intensity signals by Reverse transcription polymerase chain reaction (RT-PCR) and Capillary electrophoresis technology.Data from the assay component ATG_M_06_CIS was analyzed into 1 assay endpoint. This assay endpoint, ATG_M_06_CIS, was analyzed with bidirectional fitting relative to DMSO as the negative control and baseline of activity. Using a type of inducible reporter, measures of mRNA for gain or loss-of-signal activity can be used to understand the background control at the transcription factor-level as they relate to the gene . Furthermore, this assay endpoint can be referred to as a secondary readout, because this assay has produced multiple assay endpoints where this one serves a background control function. To generalize the intended target to other relatable targets, this assay endpoint is annotated to the background measurement intended target family, where the subfamily is internal marker.
Human liver HepG2 cells are transiently transfected with multiple reporter transcription units (MRTUs) in 6-well plates using FuGene 6 reagent (Roche; 3 ml FuGene/1 mg DNA). The MRTU constructs are regulated by a cis-regulating element (promoter). […] A major difference between the CIS and TRANS system is that in CIS activities of endogenous TFs are measured, whereas the TRANS assay evaluates changes in activities of exogenous, chimeric NR-Gal4 proteins. […] At the end of 24 hour incubation, total RNA was isolated using TriZol reagent (Invitrogen). The isolated RNA is then reverse-transcribed using oligo(dT) primer and Mo-MLV reverse transcriptase (Invitrogen) with DNAse I (Ambion) treatment for 30 min. The one-tenth of the produced cDNA was amplified by PCR using Taq DNA polymerase (Invitrogen) and two reporter sequence-specific primers. The PCR products were fluorescently labeled by primer extension with 6-arboxyfluorescein (6-FAM) 5'-labeled reporter sequence-specific primer (2 min at 95 C, 20 s at 68 C and 10 min at 72 C) and these products were digested with 5U of HpaI (New England Biolabs) for 2h at 37 C. The fragments were purified using Qiaquick PCR columns (Qiagen), analyzed on an ABI 3130xL genetic analyzer (Applied Biosystems) with peak positions identified by using a set of X-rhodamine (ROX)-labeled MapMarker1000 molecular weight standards (BioVentures). The raw capillary electrophoresis data was processed using Attagraph software (Attagene).
On to `c1ccc2c(c1)oc1ccccc12`, for which the compound was called inactive. The value for `O=C(O)C1C2CCC(O2)C1C(=O)O` (stereo not given) was “inactive”; that for `CC(C)(C)OOC(C)(C)CCC(C)(C)OOC(C)(C)C` was “inactive”.

Consider `Nc1ccc(Oc2ccc(N)cc2)cc1`, for which the outcome was inactive. As to `Cc1ccc(N)c(N)c1`, the compound was called inactive.

Take `CC(C)(O)c1cnn2c(-c3ccc(F)c(-c4c(F)cccc4C#N)c3)cnc2n1`: the outcome was inactive. `CC(C)(C)C(O)(CCc1ccc(Cl)cc1)Cn1cncn1` (stereo not given): the outcome was inactive.

For `O=[N+]([O-])C(Br)(CO)CO`, the compound was classed as inactive. Regarding `Clc1ccc(C(c2ccc(Cl)cc2)C(Cl)(Cl)Cl)cc1`, the outcome was inactive.

Turning to `[Cl-].[Cl-].[Hg+2]`, the outcome was inactive.

As for `CC(C)COC(=O)c1ccccc1C(=O)OCC(C)C`, the call was inactive.

On to `Nc1ccc([N+](=O)[O-])cc1`, for which the compound was called inactive. Next, `[As]#[In]`: “inactive”; `CCOc1cccc(C2(N3CCN(c4ccccc4)CC3)CCC(C)CC2)c1` (stereo not given): “inactive”; `Oc1ccccc1Cl`: “inactive”.

With `c1ccc(N=Nc2ccccc2)cc1`, the result was inactive. Next, `c1ccc(NNc2ccccc2)cc1`: “inactive”; `CC(O)CCO` (stereo not given): “inactive”. With `ClC1=C(Cl)C2(Cl)C3C(Cl)C=CC3C1(Cl)C2(Cl)Cl` (stereo not given), the outcome was inactive. For `CC(C)(C)OOC(=O)c1ccccc1`, the compound was classed as inactive.

`Cn1cc(-c2ccccc2)c(=O)c(-c2cccc(C(F)(F)F)c2)c1`: the compound was called inactive. The value for `Clc1ccc(Cl)c(Cl)c1` was “inactive”; that for `C1=Cc2cccc3cccc1c23` was “inactive”. Regarding `O=C1CCCO1`, the compound was called inactive. Consider `O=C(N[C@H](c1ccccc1)[C@@H]1CN2CCC1CC2)c1c(Cl)ccc(C(F)(F)F)c1Cl`, for which the compound was classed as inactive.

Turning to `Cc1ccc(N=C=O)cc1N=C=O`, the outcome was inactive.

Take `CCN(CC)N=O`: the result was inactive. For `Cc1ccc([N+](=O)[O-])cc1`, the outcome was inactive. Next, `C=CCc1ccc2c(c1)OCO2`: “inactive”; `O=C(Oc1ccc(Br)cc1)N1CCN2CCC1CC2`: “inactive”. Next, `Nc1cc(Cl)cc(C(=O)O)c1Cl`: “inactive”; `Oc1ccc2ccc3cccc4ccc1c2c34`: “inactive”; `COP(=S)(OC)SCN1C(=O)c2ccccc2C1=O`: “inactive”.

Consider `CCC[CH2][Sn]([Cl])([CH2]CCC)[CH2]CCC`, for which the result was inactive. Next, `CCCCCCCCOC(=O)c1ccc(C(=O)OCCCCCCCC)c(C(=O)OCCCCCCCC)c1`: “inactive”; `CCCCC(CC)COC(=O)c1ccc(C(=O)OCC(CC)CCCC)c(C(=O)OCC(CC)CCCC)c1` (stereo not given): “inactive”.

Consider `Cc1ccc(N)cc1`, for which the compound was called inactive. Next, `O=[N+]([O-])c1ccc(Oc2ccc(Cl)cc2Cl)cc1`: “inactive”; `C[C@]12C=CC3=C4CCC(=O)C=C4CC[C@H]3[C@@H]1CC[C@@H]2O`: “inactive”; `O=Cc1ccco1`: “inactive”.
